Assay results reported in PubChem BioAssay (EPA / NIEHS).
Active and inactive are the calls of the source. Rule for the calls: active = hit-call score of the fitted dose curve at least 0.9, where 1 is the maximum; inactive = score below 0.9.

Columns and labels:
Settings in all cases: mRNA level, 48 h; actives raise or lower the signal
[1] = read-out: Cytochrome P450 7A1 (Homo sapiens) (UniProt P22680); assay: LTEA_HepaRG_CYP7A1: Life Technologies and Expression Analysis (LTEA) Assay for Cytochrome P450 7A1 (CYP7A1) using HepaRG (AID 2283496)
Procedure, shortened: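 HepaRG cells plated 48 h, then switched to serum-free induction medium and exposed in duplicate for 48 h to 8-point half-log series from 100 uM in 0.5% DMSO. CYP7A1 mRNA by qRT-PCR (TaqMan), normalized to ACTB/GAPDH/POLR2A; bidirectional fit versus DMSO.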

[2] = read-out: Glutathione S-Transferase (GSTA2), GSTA2 (gene 2939); assay: LTEA_HepaRG_GSTA2: Life Technologies and Expression Analysis (LTEA) Assay for Glutathione S-Transferase (GSTA2) using HepaRG (AID 2283497)
Procedure, shortened: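 Human HepaRG cells, plated 48 h, then exposed in serum-free induction medium for 48 h to eight half-log concentrations up to 100 uM in 0.5% DMSO, duplicate. GSTA2 mRNA by qRT-PCR, normalized to ACTB/GAPDH/POLR2A; bidirectional fit versus DMSO.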

[3] = read-out: Glutamate-cysteine ligase catalytic (GCLC), GCLC (gene 2729); assay: LTEA_HepaRG_GCLC: Life Technologies and Expression Analysis (LTEA) Assay for Glutamate-cysteine ligase catalytic (GCLC) using HepaRG (AID 2283498)
Procedure, shortened: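 Differentiated human HepaRG cells, plated 48 h then switched to serum-free induction medium, were exposed in duplicate for 48 h to 8 half-log concentrations topping at 100 uM in 0.5% DMSO. GCLC mRNA was quantified by qRT-PCR against ACTB, GAPDH and POLR2A.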

[4] = read-out: growth arrest and DNA damage 45 (GADD45G), GADD45G (gene 10912); assay: LTEA_HepaRG_GADD45G: Life Technologies and Expression Analysis (LTEA) Assay for growth arrest and DNA damage 45 (GADD45G) using HepaRG (AID 2283499)
Procedure, shortened: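 HepaRG, 48 h exposure, top 100 uM, half-log 8-point series, 0.5% DMSO vehicle, duplicates. Readout: GADD45G transcript by qRT-PCR (Fluidigm array), housekeeping-normalised (ACTB/GAPDH/POLR2A). Bidirectional curve fit vs DMSO baseline.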

[5] = read-out: Glutamate-cysteine ligase regulatory (GCLM), GCLM (gene 2730); assay: LTEA_HepaRG_GCLM: Life Technologies and Expression Analysis (LTEA) Assay for Glutamate-cysteine ligase regulatory (GCLM) using HepaRG (AID 2283500)
Procedure, shortened: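 Cells were plated, cultured 48 h, switched to serum-free induction medium, then dosed in duplicate for 48 h at eight half-log concentrations up to 100 uM. RNA was then profiled by qRT-PCR; gain or loss versus DMSO was fitted.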

[6] = read-out: Glutathione S-transferase M3 (GSTM3), GSTM3 (gene 2947); assay: LTEA_HepaRG_GSTM3: Life Technologies and Expression Analysis (LTEA) Assay for Glutathione S-transferase M3 (GSTM3) using HepaRG (AID 2283501)
Procedure, shortened: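 qRT-PCR read-out of GSTM3 transcript, normalized to three housekeeping genes, from human HepaRG cells after 48 h chemical exposure. Eight-point half-log series, top 100 uM, 0.5% DMSO vehicle; gain or loss fitted relative to DMSO baseline.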

[7] = read-out: Heat shock 70 kDa protein 1 (HSPA1A), gene 3303; assay: LTEA_HepaRG_HSPA1A: Life Technologies and Expression Analysis (LTEA) Assay for Heat shock 70 kDa protein 1 (HSPA1A) using HepaRG (AID 2283502)
Procedure, shortened: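 Readout is HSPA1A transcript level by microfluidic qRT-PCR, normalized to three housekeeping genes and analysed for gain or loss of signal relative to 0.5% DMSO. Human HepaRG cultures received test chemicals for 48 h at up to 100 uM.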

[8] = read-out: Hypoxia-inducible factor 1-alpha (Homo sapiens) (UniProt Q16665); assay: LTEA_HepaRG_HIF1A: Life Technologies and Expression Analysis (LTEA) Assay for Hypoxia-inducible factor 1 (HIF1A) Trancription factor using HepaRG (AID 2283503)
Procedure, shortened: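 Differentiated HepaRG cells in serum-free induction medium exposed 48 h, in duplicate, to 8-point half-log series from 100 uM in 0.5% DMSO. HIF1A mRNA measured by TaqMan qRT-PCR, normalized to ACTB/GAPDH/POLR2A, fitted bidirectionally versus DMSO.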

[9] = read-out: HGF (gene 3082); assay: LTEA_HepaRG_HGF: Life Technologies and Expression Analysis (LTEA) Assay for Hepatocyte Growth Facto (HGF) using HepaRG (AID 2283505)
Procedure, shortened: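 HepaRG, 48 h dosing, 8-pt half-log series from 100 uM in 0.5% DMSO, duplicates. Readout: TaqMan qRT-PCR of HGF mRNA, housekeeping-normalized; bidirectional curve fit vs DMSO baseline.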

[10] = read-out: Intercellular Adhesion Molecule 1 (ICAM1), ICAM1 (gene 3383); assay: LTEA_HepaRG_ICAM1: Life Technologies and Expression Analysis (LTEA) Assay for Intercellular Adhesion Molecule 1 (ICAM1) using HepaRG (AID 2283507)
Procedure, shortened: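 HepaRG, 48 h exposure, 8-pt half-log series from 100 uM, 0.5% DMSO vehicle, duplicates. Readout: TaqMan qRT-PCR mRNA, housekeeping-normalized (ACTB/GAPDH/POLR2A). Bidirectional curve fit vs DMSO baseline.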

[11] = read-out: Insulin-like growth factor-binding protein 1 (IGFBP1), IGFBP1 (gene 3484); assay: LTEA_HepaRG_IGFBP1: Life Technologies and Expression Analysis (LTEA) Assay for Insulin-like growth factor-binding protein 1 (IGFBP1) using HepaRG (AID 2283508)
Procedure, shortened: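 qRT-PCR mRNA read-out (TaqMan, Fluidigm array), normalised to three housekeeping genes; HepaRG cells, 48 h exposure, 8-pt half-log series from 100 uM, 0.5% DMSO vehicle; bidirectional curve fit vs DMSO baseline.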

[12] = read-out: Interleukin 6 (IL6), IL6 (gene 3569); assay: LTEA_HepaRG_IL6: Life Technologies and Expression Analysis (LTEA) Assay for Interleukin 6 (IL6) using HepaRG (AID 2283509)
Procedure, shortened: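 Differentiated human HepaRG cells, plated 48 h then switched to serum-free induction medium, were exposed in duplicate for 48 h to eight half-log concentrations up to 100 uM in 0.5% DMSO. IL6 mRNA measured by qRT-PCR, normalized to ACTB/GAPDH/POLR2A.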

[13] = read-out: Interleukin 6 Receptor (IL6R), IL6R (gene 3570); assay: LTEA_HepaRG_IL6R: Life Technologies and Expression Analysis (LTEA) Assay for Interleukin 6 Receptor (IL6R) using HepaRG (AID 2283510)
Procedure, shortened: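 Readout is IL6R transcript level by TaqMan qRT-PCR, normalized to three housekeeping genes and fitted bidirectionally against 0.5% DMSO controls. Human HepaRG cells received chemicals for 48 h in serum-free induction medium, highest concentration 100 uM.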

[14] = read-out: Potassium channel subfamily K member 1 (KCNK1), KCNK1 (gene 3775); assay: LTEA_HepaRG_KCNK1: Life Technologies and Expression Analysis (LTEA) Assay for Potassium channel subfamily K member 1 (KCNK1) using HepaRG (AID 2283511)
Procedure, shortened: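 Differentiated human HepaRG cells in serum-free induction medium were exposed in duplicate for 48 h to 8 half-log concentrations up to 100 uM in 0.5% DMSO. KCNK1 mRNA was measured by TaqMan qRT-PCR, normalized to ACTB, GAPDH and POLR2A, and fitted bidirectionally versus DMSO.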

[15] = read-out: Keratin 19 (KRT19), KRT19 (gene 3880); assay: LTEA_HepaRG_KRT19: Life Technologies and Expression Analysis (LTEA) Assay for Keratin 19 (KRT19) using HepaRG (AID 2283512)
Procedure, shortened: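 HepaRG, 48 h chemical exposure, 8-pt half-log CRC from 100 uM, 0.5% DMSO vehicle, duplicates. Readout: TaqMan qRT-PCR of KRT19 mRNA, housekeeping-normalized (ACTB/GAPDH/POLR2A). Bidirectional fit vs DMSO baseline.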

[16] = read-out: JUN Transcription Factor, JUN (gene 3725); assay: LTEA_HepaRG_JUN: Life Technologies and Expression Analysis (LTEA) Assay for JUN Transcription Factor using HepaRG (AID 2283513)
Procedure, shortened: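 Cells plated 48 h, medium switched to serum-free induction medium, then dosed 48 h (100 uM top, half-log dilutions, 0.5% DMSO). RNA isolated; JUN measured by qRT-PCR against three housekeeping genes; gain or loss fitted relative to DMSO.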

[17] = read-out: Lipoprotein lipase (LPL), LPL (gene 4023); assay: LTEA_HepaRG_LPL: Life Technologies and Expression Analysis (LTEA) Assay for Lipoprotein lipase (LPL) using HepaRG (AID 2283515)
Procedure, shortened: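 Differentiated human HepaRG cells in serum-free induction medium were exposed in duplicate for 48 h to eight half-log concentrations (top 100 uM) in 0.5% DMSO. LPL mRNA was quantified by TaqMan qRT-PCR, normalized to ACTB, GAPDH and POLR2A.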

[18] = read-out: Lipase C (LIPC), LIPC (gene 3990); assay: LTEA_HepaRG_LIPC: Life Technologies and Expression Analysis (LTEA) Assay for Lipase C (LIPC) using HepaRG (AID 2283514)
Procedure, shortened: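 Differentiated human HepaRG cells in serum-free induction medium were exposed in duplicate for 48 h to eight concentrations (top 100 uM, half-log steps, 0.5% DMSO). LIPC mRNA was quantified by TaqMan qRT-PCR, normalized to ACTB, GAPDH and POLR2A, with bidirectional fitting versus DMSO.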

Measured: AC50

Hypoxia-inducible factor 1-alpha (Homo sapiens), sequence (Q16665 whole entry, looked up): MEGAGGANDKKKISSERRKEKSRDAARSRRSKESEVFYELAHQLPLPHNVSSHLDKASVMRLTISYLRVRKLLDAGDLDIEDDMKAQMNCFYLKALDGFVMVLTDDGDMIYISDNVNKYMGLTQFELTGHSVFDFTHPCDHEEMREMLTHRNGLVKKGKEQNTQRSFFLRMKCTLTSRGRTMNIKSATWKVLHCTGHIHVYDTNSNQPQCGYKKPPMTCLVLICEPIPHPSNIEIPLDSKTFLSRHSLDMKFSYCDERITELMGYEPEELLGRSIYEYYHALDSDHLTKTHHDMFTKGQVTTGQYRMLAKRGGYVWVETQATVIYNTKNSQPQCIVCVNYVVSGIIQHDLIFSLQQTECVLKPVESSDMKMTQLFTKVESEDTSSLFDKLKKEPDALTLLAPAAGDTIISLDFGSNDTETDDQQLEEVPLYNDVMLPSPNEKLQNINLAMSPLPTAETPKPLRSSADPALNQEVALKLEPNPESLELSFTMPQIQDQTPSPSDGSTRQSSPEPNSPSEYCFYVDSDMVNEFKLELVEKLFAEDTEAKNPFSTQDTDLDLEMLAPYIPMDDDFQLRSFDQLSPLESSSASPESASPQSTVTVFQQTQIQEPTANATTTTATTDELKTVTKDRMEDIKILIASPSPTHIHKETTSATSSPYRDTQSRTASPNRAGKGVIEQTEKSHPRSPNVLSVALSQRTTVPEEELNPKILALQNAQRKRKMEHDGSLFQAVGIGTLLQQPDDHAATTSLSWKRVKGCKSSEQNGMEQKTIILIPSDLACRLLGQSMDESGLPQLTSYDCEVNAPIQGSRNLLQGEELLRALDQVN

Clc1ccc(Cl)cc1
not listed: [18]
inactive: all other assays above

O=C(O)C(F)(F)C(F)(F)C(F)(F)C(F)(F)C(F)(F)C(F)(F)C(F)(F)C(F)(F)F
inactive: [6] | [8] | [13]
active: [1] 86.7 µM | [2] 86.8 µM | [3] 75.3 µM | [4] 85.6 µM | [5] 77 µM | [9] 50 µM | [10] 78.7 µM | [11] 86.1 µM | [12] 78.6 µM | [14] 76 µM | [15] 66.6 µM | [16] 68.2 µM | [17] 79.5 µM

Cc1cccc(C)c1N
not listed: [2]
inactive: all other assays above

CC(C)(c1ccccc1)c1ccc(O)cc1
active: [1] 88.7 µM | [2] 87.3 µM | [9] 83.2 µM | [18] 83.6 µM
not listed: [7]
inactive: all other assays above

C[C@]12CCC(=O)C=C1CC[C@@H]1[C@@H]2CC[C@@]2(C)[C@H]1CC[C@]2(C)O
active: [1] 1.9 µM | [18] 81.7 µM
not listed: [2] | [7]
inactive: all other assays above

Oc1ccc(C(c2ccc(O)cc2)(C(F)(F)F)C(F)(F)F)cc1
active: [1] 89.6 µM | [7] 72.8 µM | [8] 83.5 µM | [11] 75.9 µM | [12] 91.8 µM | [13] 89.2 µM | [16] 92.4 µM | [17] 79.3 µM
inactive: [3] | [4] | [5] | [6] | [9] | [10] | [14] | [15]

CCCCCCOC(=O)c1ccccc1C(=O)OCCCCCC
not listed: [2] | [7] | [18]
inactive: all other assays above
